Data reported in PubChem BioAssay.

assay: DUSP6 inhibitors restoring Erk phosphorylation by chemical complementation, primary imaging in DUSP6-transfected HeLa (AID 609); settings: HeLa MKP-3 transfected, phospho-Erk imaging KS statistic; measured here: nuclear pErk red intensity z-score; at 10 µM; stronger effect = higher value; cells stimulated with TPA for 15 min

| SMILES | z-score |
| --- | --- |
| CN1CCN(C2=Nc3cc(Cl)ccc3Nc3ccccc32)CC1 | 0.322 |
| CCN(CC)CCNC(=O)c1ccc(N)cc1 | -0.833 |
| CCOC(=O)C(OC(=O)c1sc(=S)n(C)c1C)C(C)=O (configuration not stated) | -0.266 |
| COc1ccc(Cn2ccnc2)cc1Br | -0.19 |
| CC1(C)CC(=O)C=C(N=CC2=C(O)CC(C)(C)CC2=O)C1 | 0.848 |
| CC1(C)CC(=O)C(C=N)=C(O)C1 | 0.177 |
| COc1cc(C(=O)Nc2ccccn2)cc(OC)c1OC | 0.79 |
| CN(C)CCCN1c2ccccc2CCc2ccccc21 | 2.03 |
| CC1(C)S[C@@H]2[C@H](NC(=O)[C@H](N)c3ccccc3)C(=O)N2[C@H]1C(=O)O | 1.6 |
| CCOC(=O)C(Oc1ccc(=O)[nH]n1)C(C)=O (configuration not stated) | -1.16 |
| Fc1ccc(C(c2ccc(F)cc2)N2CCN(C/C=C/c3ccccc3)CC2)cc1 | -1.06 |
| O=P(Cc1nnco1)(c1ccccc1)c1ccccc1 | 0.749 |
| COc1ccc(OCC(=O)OCCN(C)C)cc1 | -0.272 |
| C=CCNc1nc(C2(C)CC3(CC(C)(C)OC3=O)C(=O)O2)cs1 (configuration not stated) | -1.68 |
| CCCCCOc1ccc(Cl)cc1CN1CCOCC1 | -0.781 |
| COC(=O)C1C(=O)NCC1c1ccccc1 (configuration not stated) | -1.15 |
| CC(=O)Oc1oc(-c2ccccc2)nc1/C=N/c1ccccn1 | 0.905 |
| NC(N)=Nc1nc(CSCC/C(N)=N/S(N)(=O)=O)cs1 | -1.37 |
| CC1(C)CC(=O)C=C(NCCO)C1 | -0.675 |
| COc1ccc(-c2coc3cc(O)cc(O)c3c2=O)cc1 | 0.72 |
| O=C(NCCO)C1(c2ccccc2)CCCC1 | -1.5 |
| COc1cc2nc(N3CCN(C(=O)C4CCCO4)CC3)nc(N)c2cc1OC (configuration not stated) | -0.73 |
